test system: LXRa:RXRa (NR concentration 270 nM, RXRa partner concentration 90 nM); assay: PBM binding z-score (relative to random genomic background probes); higher = stronger binding; sequences stand for … in GC…GCGATTGACAGCGTAGAATGAAGG
Outline: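 Binding buffer was PBS pH 7.4 with 2% milk, 0.02% Triton X-100, 1 mM DTT, 0.2 mg/mL BSA and 0.4 mg/ml salmon testes DNA. In it, ligand-free nuclear receptor dimers were incubated 1 h on custom Agilent 4×180K protein-binding microarrays carrying double-stranded probes. Antibodies against each partner (one per run) detected binding, and z-scores were calculated against random background probes after regression normalization of scanned fluorescence.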

| Sequence | PBM binding z-score |
| --- | --- |
| CCTAGTTGGTCAGGAGGTCACACTCCGGATATGA | 3.48 |
| ACTATTAGATGACTTAGGGCAACCGATACGACGC | 0.353 |
| CGAACTAGGTCATTGACAGGACAGTGAGTAGTAA | 3.06 |
| GGAACGAGGGCATTCGAGGTGATAGCATGGCGAT | 3.38 |
| GCGACTGGGGCATCAGCAGGTTACCAGAACTTAA | -0.156 |
| CCTAGCAGGCCAACCTGGGTCACTCAAGGCTTGA | 1.36 |
| TGAATGAGGTCATAAGATCAGGGAACGTTGCAAA | 5.47 |
| GATACATGGTCAAGGCCAGAGTACGCGTATTGAT | -0.622 |
| CGTGCAAGGTCAGCAGGTCAGTGAAAGCGACGTG | 4.37 |
| TTACCAAGGTGAGCTGAGGTCATTGATCCAACTC | 4.36 |
| CAAACCAGGTCACCGGAAGGTCAAAGTCCGCATG | 6.79 |
| ACAAGCAGGCCAAGTTTGGGTCACTCAAACAAAG | 0.181 |
| TCTTGTAGATCAATAGAGGTCAAGAAAGTGCGCT | 5.24 |
| ACTCGGAGGACAAAGGTTAGAGCTACGCCAGTGA | 1.08 |
| CAAACTAGGTCACCGGAAGGTCCAAGTCCGCATG | 3.41 |
| GCGACTGGGGCATGAGCAGGTTACCATAACTTAA | -0.325 |
| ATCTCTAGGTAAAGATAGTTCAGTGCATGCAAAT | 4 |
| TAGCATAGGTCATTCAGGGGCCAGTATAGAAAGC | 5.38 |
| ATCGAAAGGTGGTGAGGTGAGTATACAGAAAGGC | 0.31 |
| CCTACTGGGCCATTCAGCGGTCATTGATCATATG | 0.756 |
| CTCGAAAGGTCGGTTGAGGAGAGTATACGGATAA | 1.38 |
| TCAGACAGGTGAAGGTAACTCACGTACGCAGTCG | 2.26 |

Source: the supplement of paper PMC6555819
